Laboratory results: PubChem BioAssay AID1159580 (chemical genetic matrix, 2015)
The campaign covered roughly 5,500 compounds. About 2,000 (36%) were called active. Inconclusive results (about 18%) are left out. Rule as the data show it: active = normalized growth mostly below about 0.91 (no sharp cut-off); inconclusive = no clear call, values can overlap the other calls; inactive = mostly above about 0.92. The list shows a part of the results.

Test: chemical genetic growth profiling, strain panel (AID 1159580);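 also: tested at 20 µM; growth read once vehicle control cultures reached saturation at 30 °C; 1 = growth at the plate median or of vehicle wells; lower values mean less growth of the strain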
Conditions: growth OD

Measured: normalized growth

CCc1ccc(CCOc2ccc(CC3SC(=O)NC3=O)cc2)nc1 (configuration not stated)
inactive: S. cerevisiae deletion strains, locus YJR075W, strain HOC1, stronger effect = lower value 0.997 | S. cerevisiae deletion strains, locus YKL009W, strain mrt4, stronger effect = lower value 1.01 | S. cerevisiae deletion strains, locus YKL068W, stronger effect = lower value 0.991 | S. cerevisiae deletion strains, locus YKL085W, strain MDH1 (second series), stronger effect = lower value 0.991 | S. cerevisiae deletion strains, locus YKL085W, strain MDH1, stronger effect = lower value 0.991 | S. cerevisiae deletion strains, locus YKL160W, strain elf1, stronger effect = lower value 1.02 | S. cerevisiae deletion strains, locus YKL190W, strain CNB1, stronger effect = lower value 1.02 | S. cerevisiae deletion strains, locus YKR001C, strain vps1, stronger effect = lower value 0.977 | S. cerevisiae deletion strains, locus YKR026C, strain gcn3, stronger effect = lower value 1.01 | S. cerevisiae deletion strains, locus YKR091W, strain srl3, stronger effect = lower value 0.999 | S. cerevisiae deletion strains, locus YLL001W, strain dnm1, stronger effect = lower value 1 | S. cerevisiae deletion strains, locus YLL026W, stronger effect = lower value 1.02 | S. cerevisiae deletion strains, locus YLL041C, strain sdh2, stronger effect = lower value 1.01 | S. cerevisiae deletion strains, locus YLR027C, strain aat2, stronger effect = lower value 1.01 | S. cerevisiae deletion strains, locus YLR039C, strain RIC1, stronger effect = lower value 0.914 | S. cerevisiae deletion strains, locus YLR058C, strain SHM2, stronger effect = lower value 1.01 | S. cerevisiae deletion strains, locus YLR102C, strain apc9, stronger effect = lower value 0.988 | S. cerevisiae deletion strains, locus YLR113W, strain HOG1, stronger effect = lower value 1.01 | S. cerevisiae deletion strains, locus YLR221C, strain rsa3, stronger effect = lower value 1.01 | S. cerevisiae deletion strains, locus YLR258W, strain gsy2, stronger effect = lower value 1.02 | S. cerevisiae deletion strains, locus YLR262C, strain YPT6 (second series), stronger effect = lower value 0.99 | S. cerevisiae deletion strains, locus YLR262C, strain YPT6, stronger effect = lower value 0.88 | S. cerevisiae deletion strains, locus YLR268W, strain sec22, stronger effect = lower value 0.993 | S. cerevisiae deletion strains, locus YLR320W, strain mms22, stronger effect = lower value 1.01 | S. cerevisiae deletion strains, locus YLR330W, strain CHS5, stronger effect = lower value 1.01 | S. cerevisiae deletion strains, locus YLR342W, strain FKS1 (second series), stronger effect = lower value 0.985 | S. cerevisiae deletion strains, locus YLR342W, strain FKS1, stronger effect = lower value 1.02 | S. cerevisiae deletion strains, locus YLR357W, strain rsc2, stronger effect = lower value 1.03 | S. cerevisiae deletion strains, locus YLR370C, strain arc18, stronger effect = lower value 1.01 | S. cerevisiae deletion strains, locus YLR371W, strain rom2, stronger effect = lower value 0.989 | S. cerevisiae deletion strains, locus YLR384C, strain iki3, stronger effect = lower value 1.01 | S. cerevisiae deletion strains, locus YLR418C, strain cdc73, stronger effect = lower value 0.969 | S. cerevisiae deletion strains, locus YML016C, strain PPZ1, stronger effect = lower value 0.997 | S. cerevisiae deletion strains, locus YML032C, strain rad52, stronger effect = lower value 0.998 | S. cerevisiae deletion strains, locus YML120C, strain ndi1, stronger effect = lower value 1.02 | S. cerevisiae deletion strains, locus YML124C, strain tub3, stronger effect = lower value 0.992 | S. cerevisiae deletion strains, locus YMR058W, strain fet3, stronger effect = lower value 1.01 | S. cerevisiae deletion strains, locus YMR078C, strain ctf18, stronger effect = lower value 0.985 | S. cerevisiae deletion strains, locus YMR125W, strain sto1, stronger effect = lower value 1.02 | S. cerevisiae deletion strains, locus YMR129W, stronger effect = lower value 1 | S. cerevisiae deletion strains, locus YMR205C, strain PFK2, stronger effect = lower value 0.997 | S. cerevisiae deletion strains, locus YMR223W, strain ubp8, stronger effect = lower value 0.995 | S. cerevisiae deletion strains, locus YMR231W, strain pep5, stronger effect = lower value 0.995 | S. cerevisiae deletion strains, locus YMR263W, strain SAP30, stronger effect = lower value 1.04 | S. cerevisiae deletion strains, locus YMR307W, strain GAS1, stronger effect = lower value 0.938 | S. cerevisiae deletion strains, locus YNL067W, strain RPL9B, stronger effect = lower value 1.06 | S. cerevisiae deletion strains, locus YNL071W, strain lat1, stronger effect = lower value 1.01 | S. cerevisiae deletion strains, locus YNL128W, strain TEP1, stronger effect = lower value 1.04 | S. cerevisiae deletion strains, locus YNL153C, strain GIM3, stronger effect = lower value 1 | S. cerevisiae deletion strains, locus YNL183C, strain NPR1, stronger effect = lower value 0.963 | S. cerevisiae deletion strains, locus YNL209W, strain ssb2, stronger effect = lower value 0.997 | S. cerevisiae deletion strains, locus YNL233W, strain BNI4, stronger effect = lower value 1.01 | S. cerevisiae deletion strains, locus YNL248C, strain rpa49, stronger effect = lower value 1.02 | S. cerevisiae deletion strains, locus YNL250W, strain rad50, stronger effect = lower value 0.995 | S. cerevisiae deletion strains, locus YNL271C, strain bni1, stronger effect = lower value 1 | S. cerevisiae deletion strains, locus YNL298W, strain CLA4, stronger effect = lower value 0.997 | S. cerevisiae deletion strains, locus YNL307C, strain MCK1, stronger effect = lower value 0.994 | S. cerevisiae deletion strains, locus YNL322C, strain KRE1 (second series), stronger effect = lower value 1.02 | S. cerevisiae deletion strains, locus YNL322C, strain KRE1, stronger effect = lower value 0.994 | S. cerevisiae deletion strains, locus YNR049C, strain mso1, stronger effect = lower value 1.01 | S. cerevisiae deletion strains, locus YNR052C, strain pop2, stronger effect = lower value 1.01 | S. cerevisiae deletion strains, locus YOL006C, strain TOP1, stronger effect = lower value 1 | S. cerevisiae deletion strains, locus YOL012C, strain htz1 1.21 | S. cerevisiae deletion strains, locus YOL147C, strain pex11, stronger effect = lower value 0.996 | S. cerevisiae deletion strains, locus YOR001W, strain rrp6, stronger effect = lower value 1.01 | S. cerevisiae deletion strains, locus YOR061W, strain CKA2, stronger effect = lower value 0.999 | S. cerevisiae deletion strains, locus YOR069W, strain VPS5, stronger effect = lower value 1 | S. cerevisiae deletion strains, locus YOR070C, strain gyp1, stronger effect = lower value 1.01 | S. cerevisiae deletion strains, locus YOR080W, strain dia2, stronger effect = lower value 1.01 | S. cerevisiae deletion strains, locus YOR083W, strain WHI5, stronger effect = lower value 1 | S. cerevisiae deletion strains, locus YOR106W, strain vam3, stronger effect = lower value 1.02 | S. cerevisiae deletion strains, locus YOR136W, strain idh2, stronger effect = lower value 1 | S. cerevisiae deletion strains, locus YOR144C, strain elg1, stronger effect = lower value 0.993 | S. cerevisiae deletion strains, locus YOR184W, strain ser1, stronger effect = lower value 0.971 | S. cerevisiae deletion strains, locus YOR231W, strain MKK1, stronger effect = lower value 0.98 | S. cerevisiae deletion strains, locus YOR265W, strain rbl2, stronger effect = lower value 1.01 | S. cerevisiae deletion strains, locus YOR270C, strain vph1, stronger effect = lower value 1.04 | S. cerevisiae deletion strains, locus YOR290C, strain snf2, stronger effect = lower value 1 | S. cerevisiae deletion strains, locus YOR316C, strain cot1, stronger effect = lower value 0.997 | S. cerevisiae deletion strains, locus YPL051W, strain arl3, stronger effect = lower value 1.01 | S. cerevisiae deletion strains, locus YPL055C, strain LGE1, stronger effect = lower value 1.02 | S. cerevisiae deletion strains, locus YPL078C, strain atp4, stronger effect = lower value 1.01 | S. cerevisiae deletion strains, locus YPL106C, strain sse1, stronger effect = lower value 1.02 | S. cerevisiae deletion strains, locus YPL240C, strain hsp82, stronger effect = lower value 1.02 | S. cerevisiae deletion strains, locus YPL241C, strain CIN2, stronger effect = lower value 1 | S. cerevisiae deletion strains, locus YPL256C, strain CLN2, stronger effect = lower value 0.936 | S. cerevisiae deletion strains, locus YPR119W, strain clb2, stronger effect = lower value 0.989 | S. cerevisiae deletion strains, locus YPR141C, strain kar3, stronger effect = lower value 0.994 | S. cerevisiae deletion strains, locus YPR163C, strain tif3, stronger effect = lower value 0.999 | S. cerevisiae deletion strains, locus YPR167C, strain met16, stronger effect = lower value 0.996 | S. cerevisiae deletion strains, strain wtn01, stronger effect = lower value 0.99 | S. cerevisiae strains, strain wild type, stronger effect = lower value 1.01
